Data on 40 compounds can be found in PubChem BioAssay (Tox21).

Inconclusive results are not listed. Calls of active or inactive are those of the source. The call rests on the fitted dose curve.

The assay is described as follows: qHTS assay for small molecule agonists of the p53 signaling pathway (AID 651631). Further: nearly all actives have a fitted effect of over 15% in size. The settings on record: HCT-116 p53RE-bla reporter, beta-lactamase FRET ratio, 16 h; series mostly up to 73.3 µM. The source says: U.S. Tox21 Program National Center for Advancing Translational Sciences [NCATS] NIH Chemical Genomics Center [NCGC] U.S. Environmental Protection Agency [EPA] National Institutes of Environmental Health Sciences [NIEHS] National Toxicology Program [NTP] U.S. Food and Drug Administration [FDA] Tox21 Assay Overview: p53, a tumor suppressor protein, is activated following cellular insult, including DNA damage and other cellular stresses. The activation of p53 regulates cell fate by inducing DNA repair, cell cycle arrest, apoptosis, or cellular senescence. The activation of p53, therefore, is a good indicator of DNA damage and other cellular stresses. The CellSensor p53RE-bla HCT-116 cell line (Invitrogen) contains a stably integrated beta-lactamase reporter gene under control of the p53 response elements. The activation of the reporter gene under culture conditions can be detected by fluorescence intensity. This cell line was used to screen the Tox21 compound library in a 1536-well plate format and to identify agonists that activate the p53 signaling pathway.
Tox21 Assay Protocol Summary: The p53RE-bla cells were dispensed at 4,000 cells/5 ul/well in 1536-well black wall/clear bottom plates using a Multidrop dispenser. After the assay plates were incubated at a 37 C/5% CO2 incubator for 5 hours, 23 nL of compounds dissolved in DMSO, positive controls or DMSO only was transferred to the assay plate by a pin tool. The plates were incubated at 37 C for 16 hours. After 1 uL of LiveBLAzerTM B/G FRET substrate was added using a Flying Reagent Dispenser, the plates were incubated at room temperature for 2 hours, and fluorescence intensity was measured by an Envision plate reader.
With `Cc1ccc(S(=O)(=O)N=C=O)cc1`, the outcome was inactive.

For the compound `CC1(C)S[C@@H]2[C@H](NC(=O)COc3ccccc3)C(=O)N2[C@H]1C(=O)O`, the outcome was inactive.

Consider `c1ccc(Oc2ccccc2)cc1`, for which the result was inactive.

Turning to `O=C(O)c1ccccc1C(=O)O`, the outcome was inactive.

Consider `O=C1C(c2[nH]c3ccccc3c2O)=Nc2ccccc21`, for which the outcome was inactive.

In the case of `CNC(=S)N(C)C`, the outcome was inactive.

With `C[Si]1(C)O[Si](C)(C)O[Si](C)(C)O[Si](C)(C)O1`, the outcome was inactive.

In the case of `CCOCCOCCOCCO`, the result was inactive.

Regarding `COc1cc(OC)c(C(=O)CCCN2CCCC2)c(OC)c1`, the outcome was inactive.

Consider `O=C(O)CCCCCCCCC(=O)O`, for which the outcome was inactive.

`CN(C)c1ccc(Cc2ccc(N(C)C)cc2)cc1`: the outcome was inactive.

Turning to `O=C1CCCC1`, the outcome was inactive.

With `CN1C(=O)CC[C@H]1c1cccnc1`, the outcome was inactive.

As to `C=CC(=O)OCCC(=O)O`, the result was inactive.

Regarding `CC(C)CCCCCCCOC(=O)CCCCC(=O)OCCCCCCCC(C)C`, the outcome was inactive.

For `C=C(C)CNCC`, the result was inactive.

On to `CC(C)OP(=O)(CP(=O)(OC(C)C)OC(C)C)OC(C)C`, for which the result was inactive.

On to `CC(C)(C#N)c1cc(Cn2cncn2)cc(C(C)(C)C#N)c1`, for which the result was inactive.

In the case of `Clc1ccccn1`, the result was inactive.

Regarding `NCCNCCN`, the outcome was inactive.

Regarding `CNC(=O)Oc1ccc2c(c1)[C@]1(C)CCN(C)[C@@H]1N2C`, the result was inactive.

`C=C(C)C(=O)OCC(C)C`: the outcome was inactive.

Take `CC(=O)Oc1ccc(C)cc1`: the result was inactive.

Consider `CCOC(=O)c1ccc(N)cc1`, for which the result was inactive.

Turning to `NCCCCCCN`, the outcome was inactive.

As for `C[C@]12CC[C@@H]3c4ccc(O)cc4CC[C@H]3[C@@H]1C[C@@H](O)[C@@H]2O`, the outcome was inactive.

Regarding `CN(C)CCOC(=O)COc1ccc(Cl)cc1`, the outcome was inactive.

`C=Cc1ccc(C)cc1`: the result was inactive.

On to `CC(=O)c1ccc(O)cc1`, for which the result was inactive.

In the case of `CC(=O)OCCOC(C)=O`, the result was inactive.

For the compound `COCCCN`, the outcome was inactive.

Regarding `NC(=S)NNC(N)=S`, the outcome was inactive.

Turning to `CC(C)=CCl`, the outcome was inactive.

Take `OCc1cccc(Oc2ccccc2)c1`: the outcome was inactive.

For `O=C(O)Cn1c(=O)n(Cc2ccc(Br)cc2F)c(=O)c2ccc(Cl)cc21`, the result was inactive.

With `CC(O)CC(C)(C)O` (stereo not given), the result was inactive.

Take `C=CCCCCCCCCC(=O)O`: the result was inactive.

In the case of `C=CC(C)CCCC(C)(C)O` (stereo not given), the outcome was inactive.

Turning to `NCCN1CCNCC1`, the result was inactive.

Consider `CC(CCl)OP(=O)(OC(C)CCl)OC(C)CCl` (stereo not given), for which the outcome was inactive.
